The record followed here is PubChem BioAssay (NCATS).

A number with no mark means an inactive call. Inconclusive results are not listed. Where a call stands in place of a potency, no number is given. Calls of active or inactive are those of the source. The call rests on the fitted dose curve; in most records, active means well fitted curve in the direction sought with a large enough effect; inconclusive means small, poorly fitted or top-dose-only effect, or another doubt; inactive means no such curve, though single readings can be large; an effect the other way counts as inactive or inconclusive.

Test [1] is described as follows: Vero cells viability qHTS for Zika virus inhibitors (AID 1347167). An outline of the steps: (§1)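 Cells seeded at 2.5 x 10^5 cells/mL in DMEM with 4% FBS and attached overnight at 37 degrees C, then exposed to compound for 24 to 48 hours. Viability read as ATP content by CellTiter Glo luminescence.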
Background: qHTS replaces the single test concentration by a dilution series.

Test [2] in a line: HepG2 cells viability qHTS for Zika virus inhibitors (AID 1347168). An outline of the steps: as §1
A short description of test [3]: qHTS to identify inhibitors of the type 1 interferon - major histocompatibility complex class I in skeletal muscle: primary screen against the NCATS Mechanism Interrogation Plate v5.0 (MIPE) Libary (AID 1347411). Further: nearly all actives have a fitted effect of over 65% in size. Further: potency means the concentration at half of the fitted maximal effect. An outline of the steps:
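Immortalized human C25cl48 myoblasts with HiBit knocked into endogenous HLA-B*08:01 were stimulated with 4.0 ng/ml IFN-beta and exposed to compounds (11-point 1:3 titration, top 46 uM final) for 24 hrs at 37 C; HiBiT lytic luminescence measured.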

A short description of test [4]: Tertiary RLuc qRT-PCR qHTS assay for Zika virus inhibitors (AID 1347169). Further: nearly all actives have a fitted effect of over 55% in size. Further: potency means the concentration at half of the fitted maximal effect. On activity change, negative = inhibition: top concentration of the series differs between compounds. The gist of the method: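 Inhibition of ZIKV-RLuc replication in Vero cells, read as Renilla luminescence 1-1.5 hrs after live-cell substrate addition, following 48-72 hrs infection at MOI 1-2 in presence of compound.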
Test [5] is described as follows: qHTS for inhibitors of adenylyl cyclases using a fission yeast platform: a pilot screen against the NCATS LOPAC library (AID 1347410). An outline of the steps: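 Inhibition of GNAS-stimulated AC9 activity in S. pombe was inferred from derepression of a PKA-repressed fbp1-GFP reporter, measured as cytometric fluorescence after 18 h at 30C with compounds at up to 57 µM.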

Test [6] is described as follows: Validation qHTS assay for inhibitors of Activation Induced Cytidine Deaminase (AID): UDG Counterscreen signal (AID 1347427). An outline of the steps: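 Counterscreen read of UDG activity (2 U/mL, 4/3x) in the FRET deamination format with AID (1 uM, 4/3x), DJC20/DJC23 substrates (250 nM, 4x), 4 h at room temperature. NaOH stop, fluorescence at 560 ex/665 em.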
Test [7] is described as follows: qHTS to identify inhibitors of the type 1 interferon - major histocompatibility complex class I in skeletal muscle: primary screen against the NCATS Pharmaceutical Collection (AID 1347407).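 Further: luminescence of HiBiT knocked into endogenous HLA-B as interferon-induced MHC class I level.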 The gist of the method:
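A qHTS format is used: 8-point, 1:5 compound series with 46 uM top final concentration, applied alongside 4 ng/ml IFN-beta to HLA-B*08:01-HiBiT knock-in myoblasts. Luminescence is measured after 24 h treatment.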

Test [8] deals with Protein phosphatase 1D (Homo sapiens) (UniProt O15297). The test can be described thus: RapidFire Mass Spectrometry qHTS Assay for Modulators of WT P53-Induced Phosphatase 1 (WIP1) (AID 1347424).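 Further: amount of dephosphorylated VEPPL-S-QETFS peptide product formed by WIP1.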 Further: potency means the concentration at half of the fitted maximal effect. On activity change, negative = inhibition: series mostly up to about 63 µM. The gist of the method:
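10 nM WIP1 preincubated with compounds 1 hr at room temperature in pH 7.5 Tris buffer with 30 mM MgCl2, 1 mM TCEP; 2 uM VEPPL-pS-QETFS phosphopeptide for 5 min, formic acid quench; dephosphorylated product quantified by RapidFire MS against labelled standard.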

Test [9] shares this target. In words: Rhodamine-PBP qHTS Assay for Modulators of WT P53-Induced Phosphatase 1 (WIP1) (AID 1347425). An outline of the steps:
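Steps: enzyme with Rh-PBP sensor and compounds, room-temperature incubation of 1 hr, baseline read, addition of VEPPL-pS-QETFS (10 uM final), kinetic fluorescence reads at 525/598 nm. Activity equals final minus baseline signal.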

The target in test [10] is Lysine-specific demethylase 5B (Homo sapiens) (UniProt Q9UGL1). The test can be described thus: Optimization screen for KDM5B Histone Demethylases FDH coupled qHTS against the LOPAC library (AID 1347166). An outline of the steps: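 KDM5BDeltaAP (200nM final) preincubated 10 min with compound, then 12.5uM H3K4Me3, 25uM a-ketoglutarate, ascorbate, Fe(II), NAD+ and FDH added; 50mM HEPES pH 7.5, 0.01% Tween-20. NADH fluorescence (340/450 nm) change over 30 min, room temperature.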
Chain of Lysine-specific demethylase 5B (Homo sapiens) (Q9UGL1 whole entry, looked up): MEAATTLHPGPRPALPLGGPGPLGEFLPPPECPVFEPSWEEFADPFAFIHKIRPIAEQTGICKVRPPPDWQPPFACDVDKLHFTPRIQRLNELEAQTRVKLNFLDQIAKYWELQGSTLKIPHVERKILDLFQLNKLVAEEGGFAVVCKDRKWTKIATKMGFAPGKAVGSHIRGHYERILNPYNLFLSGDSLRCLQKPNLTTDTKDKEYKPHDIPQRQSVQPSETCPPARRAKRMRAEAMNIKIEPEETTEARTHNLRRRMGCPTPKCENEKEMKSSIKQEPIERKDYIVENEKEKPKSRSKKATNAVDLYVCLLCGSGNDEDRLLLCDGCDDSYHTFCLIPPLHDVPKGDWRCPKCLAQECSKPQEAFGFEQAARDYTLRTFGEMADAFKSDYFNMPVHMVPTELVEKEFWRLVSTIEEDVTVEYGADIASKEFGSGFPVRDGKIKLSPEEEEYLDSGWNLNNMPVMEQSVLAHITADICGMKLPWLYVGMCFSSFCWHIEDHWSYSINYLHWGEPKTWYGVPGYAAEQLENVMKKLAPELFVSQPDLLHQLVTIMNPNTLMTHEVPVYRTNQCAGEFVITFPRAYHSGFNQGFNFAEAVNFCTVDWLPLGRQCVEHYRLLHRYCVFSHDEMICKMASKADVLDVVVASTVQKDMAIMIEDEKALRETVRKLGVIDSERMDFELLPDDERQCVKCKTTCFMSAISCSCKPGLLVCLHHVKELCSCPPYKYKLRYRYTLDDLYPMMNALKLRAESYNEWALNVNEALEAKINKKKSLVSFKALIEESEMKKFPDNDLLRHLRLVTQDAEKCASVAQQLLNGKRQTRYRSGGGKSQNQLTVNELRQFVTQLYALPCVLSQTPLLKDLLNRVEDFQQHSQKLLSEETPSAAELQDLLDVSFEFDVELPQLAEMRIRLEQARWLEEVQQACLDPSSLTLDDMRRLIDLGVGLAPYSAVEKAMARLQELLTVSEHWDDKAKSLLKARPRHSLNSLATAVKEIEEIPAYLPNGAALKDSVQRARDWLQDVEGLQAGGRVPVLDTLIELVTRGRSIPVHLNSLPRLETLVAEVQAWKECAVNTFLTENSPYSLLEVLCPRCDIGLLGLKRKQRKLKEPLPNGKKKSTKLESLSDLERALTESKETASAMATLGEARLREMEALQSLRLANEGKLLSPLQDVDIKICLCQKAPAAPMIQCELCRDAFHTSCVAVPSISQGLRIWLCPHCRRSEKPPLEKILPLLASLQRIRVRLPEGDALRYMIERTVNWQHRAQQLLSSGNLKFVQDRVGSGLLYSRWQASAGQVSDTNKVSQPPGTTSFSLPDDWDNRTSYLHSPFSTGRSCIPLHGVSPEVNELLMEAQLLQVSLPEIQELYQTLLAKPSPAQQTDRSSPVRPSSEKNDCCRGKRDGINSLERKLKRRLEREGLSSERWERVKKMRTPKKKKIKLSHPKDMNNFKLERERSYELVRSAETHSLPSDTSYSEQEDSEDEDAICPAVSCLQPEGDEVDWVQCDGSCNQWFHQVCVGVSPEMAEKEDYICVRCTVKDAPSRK

Chain of Protein phosphatase 1D (Homo sapiens) (O15297 whole entry, looked up): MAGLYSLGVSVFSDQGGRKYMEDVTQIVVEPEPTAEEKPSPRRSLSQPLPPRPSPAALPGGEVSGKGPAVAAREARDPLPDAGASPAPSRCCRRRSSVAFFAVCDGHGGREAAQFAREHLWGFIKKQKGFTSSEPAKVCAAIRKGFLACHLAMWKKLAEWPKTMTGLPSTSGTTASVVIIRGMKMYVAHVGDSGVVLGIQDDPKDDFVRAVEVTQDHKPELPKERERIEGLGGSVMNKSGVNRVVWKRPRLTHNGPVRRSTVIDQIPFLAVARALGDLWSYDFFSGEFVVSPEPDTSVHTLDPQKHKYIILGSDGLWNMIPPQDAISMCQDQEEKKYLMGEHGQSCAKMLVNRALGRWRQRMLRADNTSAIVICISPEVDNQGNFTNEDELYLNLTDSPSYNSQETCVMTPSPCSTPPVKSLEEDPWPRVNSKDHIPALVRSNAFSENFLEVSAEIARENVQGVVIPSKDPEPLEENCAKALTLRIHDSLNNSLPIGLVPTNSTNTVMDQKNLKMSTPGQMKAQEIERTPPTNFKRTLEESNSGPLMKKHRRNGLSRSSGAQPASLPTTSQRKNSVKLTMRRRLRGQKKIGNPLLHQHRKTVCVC

For the compound `N#CC(c1ccc(Cl)cc1)c1c(Cl)cc(-n2ncc(=O)[nH]c2=O)cc1Cl` (centres undefined), the outcome in test [1] and in test [2] was inactive. The Potency entry in test [3] is “inactive”.

As to `Cc1ccc2c(c1)C(=O)[C@]1(O)CCN(c3ccccc3)C1=N2`, the Potency entry in [4] and in [3] was “inactive” in each case.

Consider `O=c1cc(-c2ccc(O)c(O)c2)oc2cc(O)cc(O)c12`, for which the activity change, negative = inhibition in [4] was 46.1% [at 3.57 µM].

`COc1cc(Nc2nc3ccccc3nc2NS(=O)(=O)c2ccc(NC(=O)c3ccc(C)c(OC)c3)cc2)cc(OC)c1`: the compound was called inactive in test [1] and in test [2]. For the same compound, in test [3], the Potency entry is “inactive”.

Consider `Cc1cc(NC(=O)Nc2ccc(N(C)C)cc2)c2cc(F)cc(F)c2n1`, for which the Potency entry in [3] is “inactive”.

As to `CC[C@H](C)n1cc(C)c2c(C(=O)NCc3c(C)cc(C)[nH]c3=O)cc(-c3ccc(N4CCNCC4)nc3)cc21`, the call in test [1] and in test [2] was inactive. Moreover, the Potency entry in test [4] and in [3] was “inactive” throughout.

As to `CCCCC[C@H](O)C=C[C@H]1[C@H](O)CC(=O)[C@H]1CCCCCCC(=O)O`, the outcome in test [1] and in test [2] was inactive. Besides, in test [4], the Potency result was “inactive”.

In the case of `CCOC(=O)[C@H](CCc1ccccc1)N[C@@H](C)C(=O)N1CCCC1C(=O)O` (some centres undefined), the compound was called inactive in [1] and in test [2]. Also, in [4], the Potency result was “inactive”.

`C[C@H]1COC2=C1C(=O)C(=O)c1c2ccc2c1CCCC2(C)C`: the outcome in [1] and in test [2] was inactive. In addition, the Potency result in test [4] is “inactive”.

For the compound `COc1cc(Cl)cn2c(-c3cccc(NC4CNC4)n3)cnc12`, the compound was called inactive in test [1] and in test [2]. The Potency result in test [4] is “inactive”.

Take `OC(c1cc(C(F)(F)F)nc2c(C(F)(F)F)cccc12)C1CCCCN1` (centres undefined): in test [1], the call was inactive. Also, the Potency in test [4] was 16.5 µM (active).

`Cc1nc(C(=O)NCC(=O)O)c(O)c2ccc(Oc3ccccc3)cc12`: the compound was called inactive in [1] and in test [2]. Besides, the Potency result in test [4] and in test [3] was “inactive” throughout.

On to `COc1ccc(-c2ccc3ncc4c(c3c2)n(-c2ccc(N3CCNCC3)c(C(F)(F)F)c2)c(=O)n4C)cn1`, for which the activity change, negative = cytotoxicity in test [1] was -1.62% [at 4.93 µM]; in test [2] it was -5.65% [at 4.93 µM]. In test [3], the Potency is 0.147 µM (active).

`C=CCc1cccc(C=NNC(=O)CN2CCN(Cc3ccccc3)CC2)c1O`: the compound was called inactive in test [5] and in [6].

`O=C1Nc2ccc(I)cc2C1=Cc1cc(Br)c(O)c(Br)c1`: the result in [1] and in test [2] was inactive. Further, the Potency result in [4] is “inactive”.

On to `O=C(O)Cc1cccc(OCCCN(Cc2cccc(C(F)(F)F)c2Cl)CC(c2ccccc2)c2ccccc2)c1`, for which the call in test [2] was inactive. Further, the Potency entry in test [3] is “inactive”.

`Fc1ccc(C(c2ccc(F)cc2)N2CCN(CC=Cc3ccccc3)CC2)cc1`: the result in test [1] was inactive.

Consider `C[C@@H]1C[C@H]2[C@@H]3CCC4=CC(=O)C=C[C@]4(C)[C@@]3(F)[C@@H](O)C[C@]2(C)[C@@]1(O)C(=O)CO`, for which the compound was called inactive in test [7] and in test [9]. In test [8], the Potency entry is “inactive”.

As for `CCCCOCCOc1nc(-c2ccc(C(=O)O)c(F)c2)sc1C`, the compound was classed as inactive in test [1] and in test [2]. Further, the Potency entry in test [4] and in test [3] was “inactive” in each case.

With `O=S(=O)(O)c1ccc2cc(N=Nc3cc(S(=O)(=O)O)c4cccnc4c3O)ccc2c1`, the compound was classed as inactive in test [1] and in test [2]. Moreover, the Potency in test [4] was 3.7 µM (active). In test [3], the Potency entry was “inactive”.

Consider `c1cc(OCCN2CCCCC2)cc(-c2n[nH]c3ccc(-c4ncn[nH]4)cc23)c1`, for which the result in test [1] and in [2] was inactive. The Potency result in [4] and in test [3] was “inactive” each time.

`OC[C@H]1O[C@@H](OCCc2ccc(O)cc2)[C@H](O)[C@@H](O)[C@H]1O`: the outcome in test [7] and in test [9] was inactive. Moreover, the Potency entry in test [8] is “inactive”.

As to `CN(C)CCN(Cc1ccc(Cl)cc1)c1ccccn1`, the outcome in test [7] and in [9] was inactive. Further, in test [8], the Potency result is “inactive”.

As to `COc1ccnc(CS(=O)c2nc3ccc(OC(F)F)cc3[nH]2)c1OC` (centres undefined), the outcome in [7] and in test [9] was inactive. For the same compound, the Potency result in [8] was “inactive”.

Regarding `O=C(Nc1cccc2c(=O)cc(-c3nn[nH]n3)oc12)c1ccc(OCCCCc2ccccc2)cc1`, the call in test [1], in [2] and in test [7] was inactive. Moreover, in [8], the Potency was 15.8 µM (active).

On to `N#CC1(c2cccc(C(=O)Nc3cc(Oc4ccc5nc(NC(=O)C6CC6)sc5n4)ccc3F)c2Cl)CC1`, for which the compound was classed as inactive in test [1] and in test [2]. In test [3], the Potency result was “inactive”.

As for `O=C(Nc1ccccc1)Nc1ccc(-c2ccc(C(=O)[C@H]3CCC[C@H]3C(=O)O)cc2)cc1`, the outcome in test [1] and in [2] was inactive. In addition, the Potency entry in [4] is “inactive”.

Turning to `COc1ccc(-c2nc3ccc(C4=NNC(=O)CC4C)cc3[nH]2)cc1` (centres undefined), the compound was called inactive in test [7] and in test [9]. Also, the Potency entry in test [3] and in test [8] was “inactive” throughout.

With `C[C@H]1O[C@@H](n2cc(F)c(=O)[nH]c2=O)[C@H](O)[C@H]1O`, the compound was classed as inactive in [10] and in [6].

As to `CC(C)c1onc(-c2c(Cl)cccc2Cl)c1COc1ccc(C=Cc2cccc(C(=O)O)c2)c(Cl)c1`, the call in [2] was inactive.
